Bioassay records: PubChem BioAssay, National Center for Advancing Translational Sciences (NCATS)
Shown are actives, neighbours in structure and some others; about 2.2% of the full set was active somewhere.
Pin1 inh: inhibitors of human Pin1; Q13526; Pin1 FP peptide displacement, HiFluor488, 10 min; Potency, µM (top dose mostly 115 µM), hits mostly inhibitors; 390,000 tested, 0.009% active; AID 504891; active means well fitted inhibition curve with a large enough effect in the polarisation, with a control signal flat, not every such curve was filed as active; inconclusive means small, poorly fitted or top-dose-only effect, or effect the other way, or a change in a side signal; inactive means no such curve, though single readings can be large or run the other way; the % refers to the polarisation
Target sequence (Q13526 whole entry, looked up): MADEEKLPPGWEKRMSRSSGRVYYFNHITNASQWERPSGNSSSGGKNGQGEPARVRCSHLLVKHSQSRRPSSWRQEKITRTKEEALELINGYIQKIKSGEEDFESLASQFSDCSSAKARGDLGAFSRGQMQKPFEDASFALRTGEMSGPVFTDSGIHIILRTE
Nrf2 block: blocks Nrf2 signaling | Potency, µM (top dose mostly 46 µM), usual class: inhibitors | 360,000 tested, 2.1% active | A549 ARE-Fluc reporter, luciferase luminescence, 18-24 h; further: nearly all actives have a fitted effect of over 60% in size
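Reporter: ARE-Fluc in A549. Exposure: 18-24 h, 37 °C, 5% CO2, 5% FBS OPTI-MEM. Readouts: fluorescent cytotoxicity (CellTiter-Fluor), then luminescent Nrf2 signal after BugLite.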
Nrf2 ARE act: Nrf2 pathway activation; AREc32 ARE-luciferase reporter (MCF7-derived line), luminescence, 24 h; Potency, µM (titrated, usually from 46.1 µM), most hits filed as activators; AID 624171; 410,000 tested, 0.31% active; further: nearly all actives have a fitted effect of over 65% in size
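AREc32 cells carrying an ARE-driven firefly luciferase reporter were seeded at 1000 cells/well in OPTI-MEM with 5% FBS, then exposed to compound for 24 hr at 37 deg C. Luminescence was read with Steady-Glo after 30 min at RT.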
A549 tox: A549 cytotoxicity, counter-screen for Nrf2 inhibitors | 390,000 tested, 0.16% active | Potency, µM (top dose mostly 46 µM), usual class: inhibitors | A549 ARE-Fluc cells, CellTiter-Fluor viability, 18-24 h
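A549 ARE-Fluc cells in 5% FBS OPTI-MEM, 5000 cells/well, rested 2 h then exposed to compounds in concentration-response for 18-24 h at 37 °C. Viability by CellTiter-Fluor fluorescence (Ex 405/Em 525) after 30 min; luciferase luminescence (BugLite, 15 min, RT) read afterwards.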
Numbers stand for hits; . = inactive; ? = inconclusive; / = not tested or not shown; [ ] = remark or other dose. Unless noted, the call rests on the fitted dose curve; in most records, active means well fitted curve in the direction sought with a large enough effect; inconclusive means small, poorly fitted or top-dose-only effect, or another doubt; inactive means no such curve, though single readings can be large; an effect the other way counts as inactive or inconclusive.

SMILES	Pin1 inh	Nrf2 block	Nrf2 ARE act	A549 tox
O=C(CCCN1C(=O)/C(=C/c2ccccc2Cl)SC1=S)N1CCOCC1	.	.	.	.
CC(=O)Nc1cccc(NC(=O)CSc2ccc(-c3ccccn3)nn2)c1	.	?	.	.
O=C(c1ccccc1[N+](=O)[O-])N(CCc1ccccc1)Cc1ccccc1	.	?	.	.
Cc1[nH]n(C(N)=S)c(=O)c1N=Nc1cccc([N+](=O)[O-])c1C	.	?	.	.
O=C(Nc1cc(C(F)(F)F)ccc1Cl)C(O)Cc1ccccc1 (stereo not given)	.	.	/	.
Cn1c2c(c(=O)n(C)c1=O)C(C(F)(F)F)(C(F)(F)F)N=C(c1ccc(Cl)cc1)N2	.	2.31µM	.	5.8µM
Cc1ccc2[nH]c3c(N4CCc5ccccc5C4)ncnc3c2c1	.	7.3µM	.	.
Cc1ccc(-n2nc(C)c3c(C)c(CCC(=O)NCc4ccccc4Cl)c(C)nc32)cc1	.	.	.	.
Cc1ccc(C)c(N2CCN(C(=O)CCS(=O)(=O)c3ccc4c(c3)NC(=O)CO4)CC2)c1	.	8.2µM	.	.
N#C/C(=C\c1ccccc1[N+](=O)[O-])c1nc(C2CC2)cs1	.	?	10µM	.
CCOC(=O)c1c(C)[nH]c(C)c1S(=O)(=O)N(C)CC(=O)Nc1ccc(C)cc1Br	.	.	.	.
COc1ccc(Cl)cc1NC(=O)CSc1nnc2[nH]c(=O)cc(-c3ccccc3)n12	.	/	.	.
COc1ccc(/C=C/c2cc(C(=O)O)c3ccccc3n2)cc1	?	6.5µM	.	.
Cc1nc(-c2ccccc2)cc(N2CCCC2)n1	.	.	?	.
CCN(CC)c1ccc2c(C)c(Cl)c(=O)oc2c1	?	.	.	?
O=C(NCCc1ccccc1)c1ccc(Cn2c(=O)c3cccn3c3cccnc32)cc1	.	.	.	.
COc1ccc(-n2c(CCC(=O)O)ccc2-c2ccccc2)c(OC)c1	.	.	.	.
CC(=O)Nc1sc2c(c1-c1nccs1)CCNC2	.	/	/	/
CCCN(Cc1ccccc1)C(=S)Nc1cccc(C(F)(F)F)c1	.	20.6µM	.	.
O=C(NC(NC(=S)Nc1cccc(Cl)c1)C(Cl)(Cl)Cl)OCc1ccccc1 (stereo not given)	.	16.4µM	.	?
CCOc1ccc2cc(C#N)c(SCC(=O)OCc3ccccc3)nc2c1	.	?	/	.
O=C(CCCN1C(=O)/C(=C/c2ccccc2Cl)SC1=S)NNC(=O)c1ccccc1	?	21µM	.	.
NC(=S)n1[nH]c(-c2ccc([N+](=O)[O-])cc2)c(N=Nc2cccc([N+](=O)[O-])c2)c1=O	/	16µM	.[9.22 µM]	?
O=C1CN(C(=O)COC(=O)/C=C/c2ccco2)c2ccccc2N1	.	.	13µM	.
CC1(C)C2CCC1(C)C(NC(=O)COC(=O)c1ccc(S(C)(=O)=O)c([N+](=O)[O-])c1)C2 (stereo not given)	.	?	/	.
SMILES	Pin1 inh	Nrf2 block	Nrf2 ARE act	A549 tox
O=C(Nc1ccccc1Cl)c1cc2ccccc2o/c1=N\O	.	?	1.26µM	.
COc1ccc(-c2ccc(C(C)=O)cc2)cc1[C@H]1[C@@H]2C=CCC[C@@]2(C)C(=O)N1Cc1ccccc1	.	21µM	.	.
CN1CCN(C(=O)c2ccc3c(c2)N(Cc2ccc(Cl)cc2)C(=O)c2ccccc2S3(=O)=O)CC1	.	.	.	.
N/C(=N\OC(=O)c1ccc2ccccc2c1)c1ccccn1	.	?	.	.
Cc1ccc(C)n1-c1nnc(N2CCC(C(=O)Nc3ccccc3Br)CC2)s1	.	.	.	.
O=C(Nc1cc2ccc(O)cc2oc1=O)c1ccccc1	.	/	.	.
CCCCn1c(-c2ccc(Br)cc2F)nc2c1c(=O)[nH]c(=O)n2CC(C)C	.	21µM	.	?
CC(=O)N1c2ccccc2CC1C(=O)N1CCN(c2cc(Cl)ccc2C)CC1 (stereo not given)	.	/	.	.
COc1ccc(N/N=C(/C(C)=O)N2CCCc3ccccc32)cc1	.	6.51µM	.	.
Cc1ccc(-c2nn3c(C)nnc3s2)cc1NC(=O)c1ccc(-c2cccc(Cl)c2)o1	?	14.6µM	.	.
O=[N+]([O-])c1ccc(O)c(-c2ccnc3cc(-c4ccccc4)nn23)c1	.	18µM	.	16µM
COc1ccc(C(=O)NC(C)c2nc3ccccc3n2C)cc1OC (stereo not given)	.	.	.	.
O=C(COC(=O)/C=C/c1ccco1)Nc1ccc(F)cc1Cl	.	.	3.2µM	.
Cc1ccc(-n2nc3c(=O)n(C(C)C(=O)NCc4ccccc4Cl)nc(C)c3c2C)cc1 (stereo not given)	.	15µM	.	.
O=C(N/N=C\c1ccc(CNS(=O)(=O)c2ccc(Cl)cc2)o1)C(=O)Nc1ccc(Oc2ccccc2)cc1	.	16µM	.	?
CCNC(=S)N1CCN(c2nc(-c3ccc(F)cc3)cs2)CC1	.	18µM	.	.
CN1CCN(C(=O)CCN2C(=O)/C(=C\c3ccccc3F)SC2=S)CC1	.	?	.	23µM
COc1cc2oc(=O)c(CC(=O)NCCc3ccccc3)c(C)c2cc1Cl	.	.	.	.
Cc1[nH]c2ccccc2c1SCc1nnc(SCc2ccccc2)n1C	.	26µM	.	.
Clc1cccc(-n2ncc3c(NCCCN4CCOCC4)ncnc32)c1	.	/	.	.
O=C1/C(=C\c2ccco2)CCC/C1=C\c1ccco1	?	.	10µM	.
Cc1nn(CCCC(=O)Nc2cc(Oc3ccccc3)cc([N+](=O)[O-])c2)c(C)c1[N+](=O)[O-]	.	?	.	.
COc1ccc2cc(CN(CCO)C(=O)c3ccc(Br)cc3)c(=O)[nH]c2c1	.	21µM	.	.
O=[N+]([O-])c1cccc(-c2nc(-c3ccncc3)no2)c1	.	/	.	.
Cc1cccc(-c2nc(CC(=O)Nc3cccc(S(=O)(=O)NC4=NCCC4)c3)cs2)c1	.	.	.	.
SMILES	Pin1 inh	Nrf2 block	Nrf2 ARE act	A549 tox
CCc1cccc(NS(=O)(=O)c2ccc3c(c2)CC(C)N3C(=O)C2CC2)c1 (stereo not given)	.	11.6µM	.	.
Cc1cccc(-c2noc(CCCC(=O)Nc3cccnc3)n2)c1	.	?	.	.
CNC(=O)C1CCC(Cn2c(=O)c3sccc3n(CC(=O)Nc3ccc(C)c(C)c3)c2=O)CC1 (stereo not given)	.	23µM	.	.
CC(C)c1cnc2c(c1SCC(=O)NCc1ccccc1Cl)c(=O)n(C)c(=O)n2C	.	/	.	.
CCCS(=O)(=O)N1CCN(S(=O)(=O)c2ccccc2[N+](=O)[O-])CC1	.	.	.	.
CCOC(=O)N1CCN(c2ccc(S(=O)(=O)N(Cc3ccccc3)Cc3ccccc3)cn2)CC1	.	16µM	.	.
COC(=O)C1=C(C(=O)OC)[C@@H]2N(Cc3ccccc3)c3ccccc3[C@@]23C[C@@H](C(=O)OC)N(C(=O)c2cccs2)C3=N1	.	29µM	.	?
O=C1C=C(Nc2ccccc2)C(=O)c2ccccc21	.	?	.	?
